HT1080NT lethal: qHTS for induction of synthetic lethality in tumor cells producing 2HG: qHTS for the HT-1080-NT fibrosarcoma cell line | AID 686970, 2013 | HT-1080-NT fibrosarcoma viability, CellTiter-Glo ATP luminescence, 48 h | Potency, µM (titrated, usually from 46.1 µM), for the others: at the highest dose activity, negative = less viability, hits mostly cytotoxic | 360,000 compounds, 1.6% hits;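 note: NT is the 2HG producing partner of a matched IDH1 knockdown line; 0% = DMSO-treated cells and -100% = media-only wells without cells; nearly all actives have a fitted effect of over 55% in size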
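Read-out is CellTiter-Glo luminescence after 10 minutes at room temperature, following 48 hours' compound treatment of HT-1080-NT cells (750 cells/well, RPMI, 5% FBS, 37 degrees C).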
HT1080 IDH1KD tx: qHTS for induction of synthetic lethality in tumor cells producing 2HG: qHTS for the HT-1080-IDH1KD cell line | Potency, µM (titrated, usually from 46.1 µM), without a hit: at the top dose activity, negative = toxicity, most hits filed as cytotoxic | HT-1080 IDH1 knockdown viability, ATP luminescence, 48 h | 360,000 compounds, 2% hits;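 note: 0% = DMSO wells and -100% = cell-free medium wells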
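Knockdown cells (IDH1KD HT-1080) received compounds 2 h after plating at 750 cells/well and were kept 48 h at 37 °C in 5% FBS RPMI. A CellTiter-Glo luminescence read gave % activity for curve fitting.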
DT40 TDP1 no CPT: qHTS for Inhibitors of human tyrosyl-DNA phosphodiesterase 1 (TDP1): qHTS in cells in absence of CPT. Potency, µM (titrated, usually from 46.2 µM), for the others: at the top dose activity change, negative = growth inhibition, usual class: inhibitors. DT40 Tdp1-/- hTDP1 cells, no CPT, ATP luminescence, 48 h. 420,000 compounds, 15% hits; note: nearly all actives have a fitted effect of over 55% in size
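Luminescent ATP content (CellTiter-Glo) served as the growth readout. Knockout chicken DT40 cells expressing human TDP1 were exposed to compounds without camptothecin for a minimum 48 hr at 37 °C.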
KB-3-1 cytotox: qHTS assay for MDR1-selective chemotherapeutics: Primary screen using the parental adenocarcinoma cell KB-3-1. KB-3-1 viability, CellTiter-Glo ATP luminescence, 72 h. Potency, µM (titrated, usually from 46.1 µM), most hits filed as cytotoxic. 400,000 compounds, 1.4% hits; note: nearly all actives have a fitted effect of over 60% in size
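Cytotoxicity in the drug-sensitive parental line KB-3-1 was scored as loss of CellTiter-Glo luminescence following 72 h incubation with compound. Values come from curve fitting of normalized concentration-response data.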
TDP1 cell CPT: qHTS for Inhibitors of human tyrosyl-DNA phosphodiesterase 1 (TDP1): qHTS in cells in presence of CPT | 420,000 compounds, 12% hits | chicken DT40 Tdp1-/-;hTDP1 cells + 20 nM CPT, ATP luminescence, 48 h | Potency, µM (top dose mostly 46.2 µM), inactives show top-dose activity change, negative = growth inhibition, hits mostly inhibitors; note: nearly all actives have a fitted effect of over 55% in size
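Chicken DT40 Tdp1-/- cells complemented with human TDP1, 400 cells/well, exposed to compounds plus 20 nM camptothecin for at least 48 h at 37 C; viability read as ATP content by CellTiter-Glo luminescence.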
KB-V1 cytotox: qHTS assay for MDR1-selective chemotherapeutics: Primary screen using the drug-selected MDR subline cells KB-V1 | KB-V1 MDR cells viability, CellTiter-Glo, 72 h | Potency, µM (titrated, usually from 46.1 µM), actives largely listed as cytotoxic | 400,000 compounds, 3.4% hits; note: nearly all actives have a fitted effect of over 60% in size
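In this primary screen, KB-V1 cells overexpressing P-gp are incubated with library compounds (lowest to highest concentration) for 72 h at 37 degrees C before a luminescent ATP viability read.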
* = called active by the depositor; i = inactive; u = inconclusive; x = not tested or not shown. Hits are enriched below; roughly 19% of the tested compounds scored in any of these assays. Calls come from the whole dose curve; as a rule, active = well fitted curve in the direction sought with a large enough effect; inconclusive = small, poorly fitted or top-dose-only effect, or another doubt; inactive = no such curve, though single readings can be large; an effect the other way counts as inactive or inconclusive. Unless noted, % is set by controls: 0 for no effect and ±100 for the full control effect; potency is the fitted concentration of half-maximal effect.

SMILES	HT1080NT lethal	HT1080 IDH1KD tx	DT40 TDP1 no CPT	KB-3-1 cytotox	TDP1 cell CPT	KB-V1 cytotox
C/C(=N\NC(=S)NCc1ccccc1)c1ccc2ccccc2c1	-0.3%	-8.1%	7.31µM*	i	6.51µM*	u
CCOC(=O)C1=C(C(=O)OCC)c2ccc(OC)c(OC)c2C1	-3.1%	-3.4%	18.4µM*	i	2.1%	i
Fc1ccc(C2=CC(c3ccc(Br)o3)n3ncnc3N2)cc1 (configuration not stated)	11.1%	-1.8%	u	i	u	i
CCn1cc(C(=O)O)c(=O)c2cc(F)c(N3CCN(C(=S)NC(=O)c4ccccc4F)CC3)cc21	18.2%	20.4%	14.6µM*	i	-20.1%	i
COc1cc(OC)cc(N2C(=O)N(Cc3ccc(C(C)(C)C)cc3)c3ccccc3S2(=O)=O)c1	x	x	20.6µM*	i	u	i
C[C@]12c3[nH]c4cc(-c5ccco5)ccc4c3CCN1C(=O)[C@@H](CC(=O)NCCc1ccccn1)C[C@@H]2C(=O)N1CCOCC1	10.4%	6.3%	u	i	u	i
COc1ccc(CNC(=O)Cc2c(C)c3c(cc(C)c4c(C)coc43)oc2=O)cc1	x	x	-5.2%	x	-3.0%	x
Cc1ccc(-n2[nH]c(C)c(C=NC34CN5CN(CN(C5)C3)C4)c2=O)cc1C	u	u	20.6µM*	u	9.2µM*	u
CCCCCn1c(=O)[nH]c2cc(C(=O)N3CCN(c4cc(Cl)ccc4C)CC3)ccc2c1=O	x	x	u	i	u	i
O=C(/C=C/c1cccc(Br)c1)NC1CCN(Cc2ccccc2)CC1	-12.8%	u	23.1µM*	i	u	i
Cc1ccc(CN2C(=O)c3ccccc3Sc3ccc(C(=O)NCCN4CCOCC4)cc32)cc1	11.6µM*	9.2µM*	u	u	u	u
Cc1ccc(C(C(=O)Nc2ccc(C(C)C)cc2)N(C)C(=O)c2ccc(=O)[nH]c2)cc1 (configuration not stated)	-4.3%	-17.3%	18.4µM*	i	-10.3%	i
Cn1c(=O)c(C(=O)CSc2nnc(Nc3ccccc3)s2)c(N)n(Cc2ccccc2)c1=O	-12.3%	-9.8%	-13.5%	i	-20.1%	i
Cc1cc2nc(C)n(CCCN)c2cc1C	-11.3%	2.4%	18.4µM*	i	23.1µM*	i
CCCCN(C=O)c1c(CC)nc2ccc(C(=O)NCCN(C)C)cn12	11.5%	12.1%	-4.7%	i	-15.9%	i
CC(N=C1NS(=O)(=O)c2ccccc21)C(=O)NCc1ccncc1 (configuration not stated)	4.3%	12.2%	-22.9%	i	9.3%	u
OC(c1ccc(-c2ccccc2)cc1)c1ncc(-c2ccc(C(F)(F)F)cc2)[nH]1 (configuration not stated)	u	u	u	i	u	i
Cc1ccc2occ(CC(=O)Nc3c(C(=O)Nc4ccc(Cl)cc4)oc4ccccc34)c2c1	x	x	u	i	u	i
CC1=NN(C(N)=S)C(=O)C1N=Nc1c(C)cc(C)cc1C (configuration not stated)	11.0%	3.0%	0.581µM*	4.61µM*	0.517µM*	u
COC(=O)c1cnn(-c2ccc(C(=O)Nc3cc(OC)c(OC)c(OC)c3)cc2)c1N	x	x	u	i	u	i
COC(=O)[C@]12CCCCC=C1N(Cc1ccc(Cl)cc1Cl)C(=O)[C@H](CC(=O)N1CCCC1)C2	u	u	u	i	u	i
c1ccc(-c2c(-c3ccccc3)n(Cc3ccco3)c3ncnc(NCCCn4ccnc4)c23)cc1	18.4µM*	18.4µM*	u	u	u	u
COc1cc(CNC(C)C)ccc1OCC(=O)Nc1cccc2ccccc12	-8.0%	-12.0%	18.4µM*	x	25.9µM*	x
CCOc1ccc(-n2ccnc2SCC(=O)Nc2nc3ccc(C)cc3s2)cc1	x	x	-23.4%	x	-1.4%	x
CCCCCC(=O)N(c1ccc(OCC)cc1)S(=O)(=O)c1ccc2c(c1)n(C)c(=O)n2C	x	x	16.4µM*	i	20.6µM*	i
SMILES	HT1080NT lethal	HT1080 IDH1KD tx	DT40 TDP1 no CPT	KB-3-1 cytotox	TDP1 cell CPT	KB-V1 cytotox
CCN(CC(=O)Nc1ccc(NC(C)=O)cc1)C(=O)c1ccc(COc2ccc(C(C)(C)C)cc2)cc1	u	u	23.1µM*	u	u	i
CC(=O)Oc1ccc(N(C(C)=O)S(=O)(=O)c2ccc(C)cc2C)c2ccccc12	u	-7.4%	u	i	23.1µM*	i
CN1CC2=Cc3ccccc3OC23Oc2ccccc2C=C3C1	16.4µM*	u	u	u	u	u
Cc1onc(-c2ccccc2)c1C(=O)NCC(=O)Nc1cc(Cl)ccc1Cl	-2.9%	-10.6%	u	i	u	i
COc1ccc(C(C#N)N2CCC(c3ccccc3)=N2)cc1 (configuration not stated)	19.6%	18.1%	u	i	u	i
Cc1sc2nc(CN3CCCCC3)nc(Cl)c2c1C	4.1%	1.2%	16.4µM*	i	u	i
CCCn1c(=O)c(C(=O)NCc2ccco2)c(O)c2ccccc21	1.1%	-3.9%	-19.2%	i	1.2%	i
CC(CSc1nnnn1-c1ccccc1)Cn1c(N2CCCC2)nc2c1c(=O)[nH]c(=O)n2C (configuration not stated)	8.6%	-0.2%	u	i	u	2.31µM*
CCOc1c(Br)cc(C2CC(=O)Nc3cc(OC)c(OC)cc32)cc1OC (configuration not stated)	-28.9%	u	23.1µM*	i	u	i
CCc1ccc(-n2c(C)nnc2SCc2nc(-c3ccc(OC)cc3)no2)cc1	x	x	u	i	u	i
O=C(Nc1cc(C(F)(F)F)ccc1Cl)c1cc(S(=O)(=O)NCc2ccccc2)ccc1F	x	x	u	i	u	i
COc1ncc(-c2c(-c3ccccc3OC)sc3ccccc23)cn1	u	16.4µM*	u	u	u	i
